Compound activity (PubChem)
Compounds with a hit are over-represented: about 11% of the library has one in this group of screens.
USP28 block = inhibitors of human USP28 deubiquitinase | AID 1645857 | Q96RU2 | inhibition, % at 25 µM | purified USP28, Ub-rhodamine cleavage fluorescence, 30 min | actives 3% (n = 47,000)
USP30 block = blocks human USP30 ubiquitin-rhodamine cleavage; Q70CQ3; purified USP30, Ub-rhodamine cleavage fluorescence; inhibition, % at 25 µM; actives 5.3% (n = 47,000)
OTUD3 block = inhibitors of human OTUD3 deubiquitinase. Q5T2D3. purified OTUD3, Ub-rhodamine fluorescence, 2 h. inhibition, % at 25 µM. actives 0.7% (n = 47,000). AID 1645858
USP17 inh = inhibitors of human USP17 deubiquitinase | inhibition, % at 50 µM | purified USP17, Ub-rhodamine cleavage fluorescence, 3 h | A8MUK1 | actives 6.5% (n = 47,000)
Target sequence (A8MUK1 whole entry, looked up): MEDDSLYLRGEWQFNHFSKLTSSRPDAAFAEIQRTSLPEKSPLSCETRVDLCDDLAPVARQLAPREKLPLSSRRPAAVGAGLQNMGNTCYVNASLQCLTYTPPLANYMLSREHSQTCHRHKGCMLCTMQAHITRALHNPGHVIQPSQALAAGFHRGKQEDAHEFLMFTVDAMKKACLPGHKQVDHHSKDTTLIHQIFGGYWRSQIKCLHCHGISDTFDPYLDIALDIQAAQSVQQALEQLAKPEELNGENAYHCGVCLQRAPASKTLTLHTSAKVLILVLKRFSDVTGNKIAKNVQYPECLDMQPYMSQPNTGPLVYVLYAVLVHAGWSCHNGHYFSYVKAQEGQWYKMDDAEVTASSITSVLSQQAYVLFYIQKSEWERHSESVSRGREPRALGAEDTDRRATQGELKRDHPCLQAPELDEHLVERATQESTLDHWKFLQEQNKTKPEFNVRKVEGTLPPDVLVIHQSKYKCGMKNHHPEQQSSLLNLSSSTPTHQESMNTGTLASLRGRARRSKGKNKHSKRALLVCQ
A number is an active result; . = inactive; / = not tested or not shown. No stated cut-off is given here; in the data, active means inhibition above about 30%; inactive means the rest.

SMILES	USP28 block	USP30 block	OTUD3 block	USP17 inh
COc1cccc(C(=O)Nc2cc3c4c(c2)CC(=O)N4CCC3)c1	33	.	.	.
Nc1c(S(=O)(=O)c2ccccc2)c2nc3ccccc3nc2n1CCNC(=O)C1CC1	.	.	.	.
CCc1csc(-c2cn(CC(=O)Nc3cc(C)ccc3C)cn2)n1	.	.	.	49
CCOC(=O)c1cnc2c(cnn2C)c1NCc1cccc(C(F)(F)F)c1	.	41	.	.
CCOc1ccc(NC(=O)CNc2nc(Nc3ccc(OC)cc3)nc(Nc3ccc(OC)cc3)n2)cc1	.	68.7	.	57.5
O=c1c2[nH]c3ccc(F)cc3c2ncn1Cc1cccnc1	/	/	.	41
COc1ccc(NS(=O)(=O)c2cc(NC(=O)CCc3nc4ccccc4s3)ccc2C)cc1	.	35.2	.	59.6
O=S(=O)(c1ccccc1Cl)N1CCN(CCOc2ccccc2)CC1	.	.	.	.
Cc1cccc(-n2cnc(C(=O)NCc3ccc(F)cc3)c2)n1	.	35.5	.	83.3
Cc1ccc(NS(=O)(=O)c2c(C)[nH]c(C)c2-c2nc(C)no2)c(C)c1	.	.	.	.
COc1ccccc1CC(=O)N1CCCC(c2[nH]nc3nccnc23)C1 (centres undefined)	.	.	.	.
O=C(NCc1ccncc1)c1cnc2ccccc2n1	.	.	.	.
O=C(C1CC1)N1CCC2(CC1)OC(C(=O)N1CCCC1)Cn1ccnc12 (centres undefined)	.	.	.	.
CCOc1ccccc1NC(=O)Cn1c(=O)n(CCCCC(=O)NCc2ccccc2OC)c(=O)c2ccccc21	.	.	.	.
Nc1ccccc1-c1nnc(SCC(=O)c2ccccc2)o1	.	33	.	.
Cc1cn2c(=O)cc(COc3cccc(C(F)(F)F)c3)nc2s1	.	.	.	.
CCOc1ccc(Oc2ccc(NC(=O)c3ccc(C)s3)cc2)cc1	.	.	.	.
Cc1ccc(C(=O)Nc2ccc(S(=O)(=O)N3CCCC3)cc2)cc1Br	78	45	.	.
O=C(C1CCN(S(=O)(=O)c2cc(F)ccc2F)CC1)N1CCc2sccc2C1	.	.	.	33.3
Cc1cccc(NC(=O)CSc2nnc(-c3n[nH]c4c3CCC4)n2N)c1	.	.	.	63
O=S(=O)(Nc1ccccc1Cc1ccccc1)c1ccc(F)cc1	.	38.2	.	36.0
Cc1cccc(NC(=O)CN2C(=O)CC(c3ccccc3)=Nc3ccccc32)c1C	.	33.7	.	.
COc1ccc2c(CNCc3ccc4c(c3)OCO4)c(C(=O)O)[nH]c2c1	.	.	.	.
CS(=O)(=O)c1cccc(-n2c(=O)n(Cc3ccccc3)c(=O)c3[nH]cnc32)c1	.	.	.	.
CCN1CCN(c2ncc3c(=O)n(CCc4ccc(OC)c(OC)c4)ccc3n2)CC1	.	.	.	.
SMILES	USP28 block	USP30 block	OTUD3 block	USP17 inh
CCCn1c(=O)n(CC(=O)c2ccc(Cl)cc2)c2c(C(N)=O)nc(-c3ccco3)nc21	.	.	.	38.1
Cc1cccc(NC(=O)CSc2nnc(CNc3ccc(Cl)cc3)n2C)c1C	.	.	.	.
O=C(c1cnc2n1CC(c1cccc(C(F)(F)F)c1)CC2)N1CCNCC1 (centres undefined)	.	30	.	.
COc1ccccc1OCc1ccc(C(=O)Nc2ccc(F)cc2C)cc1	.	.	.	52.6
COc1ccccc1CNC(=O)CCCCn1c(=O)c2ccccc2n(Cc2ccc(C)cc2)c1=O	.	.	.	38
O=S(=O)(c1ccccc1)c1cnc2ccccc2c1N1CCCCC1	.	31.2	.	.
COc1ccc(/C=C/C(=O)Nc2nc3n(n2)C(c2ccccc2)CC(=O)N3)cc1 (centres undefined)	.	30.9	.	.
CCOC(=O)N1CCC(NC(=O)c2cn(-c3ccccc3Cl)nn2)CC1	.	.	.	.
O=C(C1=NOC2(CCNCC2)C1)N1CCC(n2c(=O)[nH]c3ccccc32)CC1	.	.	.	.
Cn1ccc(CN2CCc3ccccc32)cc1=O	.	.	.	.
O=C(c1cc(-c2ccccc2)on1)N(Cc1ccc(F)cc1)Cc1ccco1	.	.	.	.
CCCCN(C)C(=O)c1cc2c(=O)n3cccc(C)c3nc2n1Cc1ccccc1	.	42.0	.	62.5
N#Cc1cccc(NC(=O)c2ccc(S(=O)(=O)N3CCOCC3)cc2)c1	.	.	.	.
